# From PubChem BioAssay
# KLF5 inh: KLF5 expression inhibitors, primary screen, DLD-1 cells, luminescence. DLD-1 KLF5 promoter-luciferase reporter. inhibition, % at 5 µM. 290,000 compounds, 0.23% hits. AID 1700, 2009;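 active = inhibition above a per-plate limit of that plate's mean compound inhibition plus 3 SD, cut at about 60% in these data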;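 note: 0% = DMSO wells and 100% = LY294002 at 200 µM; higher means less KLF5 promoter-driven luciferase light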
# BaF3 parental: parental Ba/F3 cell viability inhibition, counter-screen for JAK2V617F inhibitor project, murine pro-B, CellTiter-Glo luminescence; CellTiter-Glo ATP luminescence; inhibition, % at 5.6 µM; 220,000 compounds, 1.1% hits; AID 1486, 2009;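 active = inhibition above a per-campaign cutoff, the mean inhibition of all tested compounds plus 3 SD, cut at about 27% in these data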;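 note: 0% = DMSO wells and 100% = JAK Inhibitor I control wells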
# Ba/F3 V617F tox: reduced viability of JAK2V617F-dependent Ba/F3 cells, primary screen, JAK2V617F inhibitor project, cell-based, Ba/F3 EpoR-JAK2V617F, luminescence | ATP luminescence | inhibition, % at 5.6 µM | 220,000 compounds, 1.1% hits | AID 1446, 2008;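 active = inhibition above the campaign mean plus 3 SD over all tested compounds, cut at about 24% in these data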;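 note: cytokine-independent growth of Ba/F3 cells driven by EpoR plus mutant JAK2; 0% = DMSO-treated cells and 100% = JAK inhibitor I control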
# APP 5UTR inh: inhibitors of APP translation via 5'UTR reporter, primary screen, APP 5'UTR luciferase, SH-SY5Y cells. SH-SY5Y APP 5'UTR-luciferase reporter, luminescence. inhibition, % at 2 µM. 190,000 compounds, 0.82% hits. AID 1285, 2008;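 active = inhibition above a set limit, derived from the sample mean plus 3 SD, cut at about 45% in these data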
# IEC-6 cytotox: cytotoxicity in IEC-6 intestinal epithelial cells, primary screen, cytotoxicity control for KLF5 inhibitor project, cell-based, luminescence | IEC-6 cytotoxicity, luminescence viability | inhibition, % at 5 µM | 290,000 compounds, 0.78% hits | AID 1825, 2009;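 note: 0% = plate median of test compound wells and 100% = cytotoxic reference compound wells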
# IEC-6 cytotox cf: cytotoxic compounds in IEC-6 epithelial cells, confirmation, cytotoxicity control, cell-based, luminescence; AID 1907, 2009; shares compounds with IEC-6 cytotox; inhibition, % at 5 µM; 1,900 compounds, 63% hits; IEC-6 rat intestinal epithelial viability;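 note: 0% = vehicle and 100% = reference cytotoxic drug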
# Active calls of the source: *; x = no result shown. An excerpt weighted towards active compounds, which were near 1.8% of everything screened. Cut-off read from the data, not from the text of the source, unless noted: active = inhibition above about 22%; inactive = the rest.
SMILES,KLF5 inh,BaF3 parental,Ba/F3 V617F tox,APP 5UTR inh,IEC-6 cytotox,IEC-6 cytotox cf
Cc1ccc(C)c(Cn2c(C(=O)OC(C)C)cc3c2ccn3C)c1,-1,2,5,-1,29*,17
CC(C)n1c(-c2ccc(N(C)C)cc2)nc2ccccc21,-76,2,-4,-170,15,x
Cc1ccccc1Oc1nc2c(C)cccn2c(=O)c1/C=C(\C#N)C(=O)NC1CCS(=O)(=O)C1 (stereo unspecified),11,0,-6,x,55*,29*
CCOC(=O)N/N=C/c1c(C)nn(-c2cccc(C(F)(F)F)c2)c1Cl,14,42*,67*,86*,44*,53*
NNC(=O)c1cc2ccccc2[nH]1,34,3,3,90*,32*,-5
CCOC(=O)c1c(C2CC2)csc1NC(=O)COC(=O)CCS(=O)(=O)c1ccc(C)cc1,10,0,-2,6,15,x
C=CCc1cccc([C@@H]2[C@@H](C)CC[C@H]3C(=O)N4[C@@H](c5cc(OC)c(OC)c(OC)c5)c5[nH]c6ccccc6c5C[C@H]4C(=O)N23)c1,35,-1,-4,-3,34*,9
COc1ccccc1-c1noc(-c2ccccc2C(=O)NCC2CCCO2)n1 (stereo unspecified),-15,x,x,x,3,x
N#Cc1c(-c2ccccc2)c(-c2ccccc2)nn(CC(=O)NNC(=O)Nc2ccc(Cl)cc2)c1=O,14,2,-7,x,-5,x
Cc1ccc(S(=O)(=O)c2nc(-c3ccccc3Cl)oc2N(C)C)cc1,6,x,x,x,24*,16
CCc1nc2ccccc2c(C(=O)OCC(=O)C(C)(C)C)c1C,-15,6,3,-13,24*,-3
COc1ccc(C(=O)N2CCCC(C(=O)O)C2)c2ccccc12 (stereo unspecified),-11,x,x,x,1,x
NC(=O)CC1C(=O)N(c2ccccc2)C(=S)N1NC(=O)c1ccccc1 (stereo unspecified),-48,x,x,x,-2,x
O=C(CN1CCCCC1)N=Nc1c(O)[nH]c2ccccc12,-23,8,3,-2,-1,x
COc1ccccc1Oc1cc(-n2nc(C)cc2C)ncn1,-12,11,7,-18,-2,x
O=C1CN(C(=O)COc2cccc(F)c2)c2ccccc2N1,-8,-1,-6,-13,-6,x
COc1ccc(NS(=O)(=O)c2cc(OC)ccc2NC(=O)c2cc(C)oc2C)cc1,33,66*,62*,54*,45*,30*
CCOc1ccc(-c2c[n+]3c(n2-c2ccccc2)CCCCC3)cc1,-45,70*,89*,-22,25*,19
COC(=O)c1ccc(Nc2cc(C)nc3ccc(C)cc23)cc1,35,3,11,x,26*,27*
CCOC(=O)Nc1ccc2c(c1)N(C(=O)CCN(CC)CC)c1ccccc1S2=O (stereo unspecified),-2,x,x,x,23*,13
S=c1nc[nH]c2nc[nH]c12,47,x,x,x,83*,69*
Cc1nn(C(C)C)c(C)c1CN1CCC(C(=O)Nc2cccc(-c3cccc(F)c3)c2)CC1,-30,x,x,x,0,x
C=CCn1c(SCC(=O)N2CCc3ccccc3C2)nnc1-c1ccncc1,-9,4,-4,0,-5,x
Cc1ccc(C23CC4CC(CC(C(=O)OCC(=O)NC5CCS(=O)(=O)C5)(C4)C2)C3)cc1 (stereo unspecified),-25,5,4,-3,-1,x
CC1CC(C)C[N+](=C2C=C(N3CCCC3)CC(C)(C)C2)C1 (stereo unspecified),9,72*,92*,7,35*,23*
SMILES,KLF5 inh,BaF3 parental,Ba/F3 V617F tox,APP 5UTR inh,IEC-6 cytotox,IEC-6 cytotox cf
Nc1ccc(N=Nc2ccccc2)c2cccnc12,-30,x,x,x,33*,34*
O=C(N/N=C/c1ccccc1)c1ccc(CN2C(=O)c3cccc4cccc2c34)cc1,13,10,0,13,4,x
C=CCN(c1ccccc1)S(=O)(=O)c1cccc(C(=O)N2CC(C)CC(C)C2)c1 (stereo unspecified),-21,x,x,x,-4,x
O=C(c1cc2c(s1)CCCC2)N1CCN(Cc2ccc3c(c2)OCO3)CC1,-18,1,-4,13,4,x
CCOC(=O)C(C)Oc1cccc2c(=O)n(CC(=O)NCCc3ccccc3)ccc12 (stereo unspecified),6,4,2,x,-1,x
c1ccc(-c2cc3c(ccc4nonc43)nn2)cc1,20,1,-3,0,7,x
Cc1ccc(S(=O)(=O)Nc2cccc(N(C)S(C)(=O)=O)c2)cc1[N+](=O)[O-],-21,95*,97*,2,23*,-9
CCc1ccc(CNC(=O)c2ccc3nc(C4CCCCC4)oc3c2)nc1,-27,x,x,x,2,x
Cc1ccc(S(=O)(=O)/N=C(\N)Nc2nc(C)c3cc(C)c(C)cc3n2)cc1,-18,0,0,4,2,x
Cc1[nH]n(-c2ccccc2)c(=O)c1/C=N/NC(=O)c1cccc(F)c1,61,x,x,x,22*,10
Cc1ccc(N(C)S(=O)(=O)c2ccc(-c3cc(C)no3)s2)cc1,35,x,x,x,41*,5
CC(C)Oc1cc(N)c(Cl)cc1Cl,-38,-4,-4,4,0,x
CCC(=O)N1CCN(c2ccccc2NC(=O)c2ccc([N+](=O)[O-])o2)CC1,1,x,x,x,38*,16
C=CCn1c(O)c(N=NC(=S)Nc2ccccc2F)c2cc(S(=O)(=O)N3CCOCC3)ccc21,44,18,11,24,30*,17
OCCC1CN(CCCc2ccccc2)CCN1Cc1ccccc1 (stereo unspecified),-22,1,-4,x,23*,3
Cc1c(C(=O)O)[nH]c2c1C(=O)CC(c1ccccc1)C2 (stereo unspecified),-1,2,-2,-10,3,x
CCOC(=O)/C(=C\c1cccc(O)c1)c1nc2sc(C)c(C)c2c(=O)[nH]1,-24,5,4,12,5,x
CCOc1ccc(N=Cc2c(C)[nH]n(-c3nc4ccccc4[nH]3)c2=O)cc1,-23,34*,28*,5,30*,53*
Cc1cc(C)c2nc(/N=C(\N)NC(=O)c3ccccc3)nc(C)c2c1,-17,-7,1,x,-1,x
COc1ccc(Nc2ncnc3scc(-c4ccc(OC)cc4)c23)cc1,-11,6,1,-4,24*,20
Cc1ccc(C(=O)NC(C#N)=C(Cl)Cl)cc1,-16,-4,11,58*,70*,19
CCc1ccc(OC)c(S(=O)(=O)Nc2ccc(Cc3ccncc3)cc2)c1,1,x,x,x,25*,13
COc1cc(NC2CCCCC2O)c2nc(-c3ccc(Cl)cc3)ccc2c1 (stereo unspecified),-52,0,-3,x,23*,11
N#C/C(=C/c1ccc(N2CCCCCC2)o1)c1ccc(F)cc1,1,3,2,-13,1,x
O=C(O/N=C1/CCCc2occc21)c1ccc(Cl)cc1Cl,15,5,0,x,8,x
CCOc1ccc2c(c1)OC(c1ccc(OC)cc1)(C(F)(F)F)NC2=O (stereo unspecified),45,77*,78*,91*,81*,55*
